Reference: PubChem BioAssay
For some assays here: Entries with a potency or affinity are not part of this list. Calls of active or inactive are those of the source. Unless noted, no rule for the calls is given here.

What was measured:
[1] = antimalarial activity against Dd2 strain (AID 2302;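 active = growth inhibition above 50% at the single 2 µM test dose, taken to imply half-maximal potency below 2 µM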;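 also: 0% = DMSO untreated growth and 100% = chloroquine plus artemisinin killed control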); conditions: P. falciparum Dd2 in RBCs, LDH growth readout, 72 h; at 2 µM; stronger effect = higher value
[2] = HepG2 cytotoxicity, primary screen, cytotoxicity control for P. falciparum antimalarial project, cell-based, ATP luminescence (AID 2303;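 active = inhibition above 50%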;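 also: 0% = DMSO wells and 100% = digitonin-killed cells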); conditions: HepG2 viability, 24-48 h, at 10 µM, stronger effect = higher value
[3] = molecular target: L-lactate dehydrogenase (Plasmodium falciparum (isolate CDC / Honduras)) (UniProt Q27743); test: PfLDH activity inhibition – cell lysate, 3D7 strain, counter-screen for P. falciparum growth inhibition project (AID 2304);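 also: 0% = vehicle and 100% = reference inhibitor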; conditions: P. falciparum 3D7 crude extract, LDH APAD/NBT absorbance; at 2 µM; stronger effect = higher value
[4] = inhibition of 3D7 malaria parasite growth – strain 3D7 (AID 2306);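 also: 0% = DMSO wells and 100% = chloroquine plus artemisinin control wells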; conditions: P. falciparum 3D7 erythrocytic growth, LDH absorbance, 72 h; at 2 µM; stronger effect = higher value
[5] = molecular target: Calcium-dependent protein kinase 1 (Plasmodium falciparum (isolate 3D7)) (UniProt P62344); test: PfCDPK1 kinase inhibitors, biochemical, TCAMS library (AID 1159585; cut-off not given, nearly all actives have IC50 up to about 0.98 µM;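 also: inhibitors leave more ATP so luminescence rises with inhibition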); conditions: recombinant PfCDPK1, Kinase-Glo ATP depletion luminescence
[6] = molecular target: Plasmodium falciparum protein kinase 6 (PK6, PF3D7_1337100) (UniProt Q8IDW1); test: PfPK6 kinase inhibitors, biochemical, TCAMS library (AID 1159586); conditions: recombinant PfPK6, Kinase-Glo ATP depletion luminescence
[7] = molecular target: Protein kinase 7 (PK7), Plasmodium falciparum 3D7 (PF3D7_0213400) (UniProt Q7YTF7); test: inhibition of Plasmodium PK7 catalytic activity – biochemical, TCAMS antimalarial set, Kinase-Glo luminescence (AID 1159587); conditions: recombinant PfPK7, Kinase-Glo ATP depletion luminescence
[8] = molecular target: Calcium-dependent protein kinase 4 (Plasmodium falciparum (isolate 3D7)) (UniProt Q8IBS5); test: PfCDPK4 kinase inhibitors, biochemical, TCAMS library (AID 1159588; cut-off not given, nearly all actives have IC50 up to about 0.91 µM); conditions: recombinant PfCDPK4, Kinase-Glo ATP depletion luminescence
Chain of Calcium-dependent protein kinase 4 (Plasmodium falciparum (isolate 3D7)) (Q8IBS5 whole entry, looked up): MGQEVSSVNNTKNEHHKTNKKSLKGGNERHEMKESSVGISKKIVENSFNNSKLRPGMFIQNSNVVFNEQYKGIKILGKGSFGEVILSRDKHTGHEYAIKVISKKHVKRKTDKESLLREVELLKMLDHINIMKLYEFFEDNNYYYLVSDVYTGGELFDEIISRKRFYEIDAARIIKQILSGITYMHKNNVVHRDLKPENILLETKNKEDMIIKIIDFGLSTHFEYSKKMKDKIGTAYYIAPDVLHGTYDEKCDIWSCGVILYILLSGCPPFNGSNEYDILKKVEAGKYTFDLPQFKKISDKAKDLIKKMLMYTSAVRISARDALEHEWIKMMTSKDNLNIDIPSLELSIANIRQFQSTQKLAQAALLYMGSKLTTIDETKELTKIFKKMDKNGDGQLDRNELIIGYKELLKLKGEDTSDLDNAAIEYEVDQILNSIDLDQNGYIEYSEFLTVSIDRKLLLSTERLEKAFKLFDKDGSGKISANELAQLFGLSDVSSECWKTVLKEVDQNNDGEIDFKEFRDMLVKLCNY

Chain of Calcium-dependent protein kinase 1 (Plasmodium falciparum (isolate 3D7)) (P62344 whole entry, looked up): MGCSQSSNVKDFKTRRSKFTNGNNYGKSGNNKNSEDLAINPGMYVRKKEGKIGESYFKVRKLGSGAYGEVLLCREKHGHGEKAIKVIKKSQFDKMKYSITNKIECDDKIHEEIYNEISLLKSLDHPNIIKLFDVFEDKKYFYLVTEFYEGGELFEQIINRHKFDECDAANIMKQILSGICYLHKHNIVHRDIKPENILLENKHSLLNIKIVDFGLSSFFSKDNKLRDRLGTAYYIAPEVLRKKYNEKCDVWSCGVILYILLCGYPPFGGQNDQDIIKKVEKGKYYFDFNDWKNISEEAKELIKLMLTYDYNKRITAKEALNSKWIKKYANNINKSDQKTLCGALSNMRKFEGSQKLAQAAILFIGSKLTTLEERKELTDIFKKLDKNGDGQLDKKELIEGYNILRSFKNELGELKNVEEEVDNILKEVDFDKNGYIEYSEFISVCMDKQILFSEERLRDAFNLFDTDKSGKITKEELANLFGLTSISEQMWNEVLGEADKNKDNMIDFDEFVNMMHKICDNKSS
Chain of L-lactate dehydrogenase (Plasmodium falciparum (isolate CDC / Honduras)) (Q27743 whole entry, looked up): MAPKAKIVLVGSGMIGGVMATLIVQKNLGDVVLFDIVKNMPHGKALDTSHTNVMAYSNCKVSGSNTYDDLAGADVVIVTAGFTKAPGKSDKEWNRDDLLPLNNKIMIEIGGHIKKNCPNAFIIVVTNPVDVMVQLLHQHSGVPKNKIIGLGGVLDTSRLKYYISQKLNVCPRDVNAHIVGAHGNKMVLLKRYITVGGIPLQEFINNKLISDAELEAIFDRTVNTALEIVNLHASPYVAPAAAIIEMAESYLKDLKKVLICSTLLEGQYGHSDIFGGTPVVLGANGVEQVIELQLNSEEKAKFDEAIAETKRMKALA
Chain of Protein kinase 7 (PK7), Plasmodium falciparum 3D7 (PF3D7_0213400) (Q7YTF7 1-343): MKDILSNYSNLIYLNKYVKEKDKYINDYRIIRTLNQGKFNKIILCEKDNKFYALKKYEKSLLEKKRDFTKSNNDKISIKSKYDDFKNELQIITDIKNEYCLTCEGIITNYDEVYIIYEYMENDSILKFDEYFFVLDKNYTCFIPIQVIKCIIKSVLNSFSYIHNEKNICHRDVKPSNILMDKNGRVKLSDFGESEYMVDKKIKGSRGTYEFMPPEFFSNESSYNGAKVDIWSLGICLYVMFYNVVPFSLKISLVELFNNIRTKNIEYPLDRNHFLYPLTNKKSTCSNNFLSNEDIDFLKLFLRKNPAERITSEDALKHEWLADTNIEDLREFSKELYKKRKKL
Chain of Plasmodium falciparum protein kinase 6 (PK6, PF3D7_1337100) (Q8IDW1 1-305): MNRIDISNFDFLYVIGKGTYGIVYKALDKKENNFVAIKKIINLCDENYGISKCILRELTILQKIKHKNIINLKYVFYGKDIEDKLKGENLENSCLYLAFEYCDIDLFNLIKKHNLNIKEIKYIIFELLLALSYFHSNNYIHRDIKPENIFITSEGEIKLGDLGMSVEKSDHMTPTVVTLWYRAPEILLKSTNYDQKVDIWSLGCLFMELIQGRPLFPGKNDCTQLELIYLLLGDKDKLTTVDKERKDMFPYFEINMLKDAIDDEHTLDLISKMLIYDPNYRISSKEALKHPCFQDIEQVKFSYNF

CC(C)(CNC(=O)/C=C/c1ccc(Cl)c(Cl)c1)CNc1cc(=O)c2ccccc2[nH]1
inactive: growth inhibition [1] 29% | inhibition [2] -4% | inhibition [3] 0% | outcome [5] | outcome [6] | outcome [7] | outcome [8]
active: growth inhibition [4] 96%

CCOc1ccc(C(=O)Nc2cc(Br)c3c(c2)CNCC3)cc1Cl
active: growth inhibition [4] 92%
inactive: growth inhibition [1] 8% | inhibition [2] 13% | inhibition [3] 5% | outcome [5] | outcome [6] | outcome [7] | outcome [8]

Cc1ccc(CNC(=O)[C@H](Cc2ccccc2)Nc2cc(C)nc(Nc3ccccc3)n2)cc1
active: growth inhibition [1] 91% | growth inhibition [4] 101%
inactive: inhibition [2] 16% | inhibition [3] 1% | outcome [5] | outcome [6] | outcome [7] | outcome [8]

COc1ccc(NC(=O)CCNc2cc(C)nc(Nc3ccccc3)n2)cc1
active: growth inhibition [4] 92%
inactive: growth inhibition [1] 15% | inhibition [2] -9% | inhibition [3] -2% | outcome [5] | outcome [6] | outcome [7] | outcome [8]

Cc1ccc(CN2CCCN(Cc3cccc(C(=O)Nc4ccc(C(C)(C)C)cc4)c3)CC2)s1
active: growth inhibition [4] 85%
inactive: growth inhibition [1] 4% | inhibition [2] 31% | inhibition [3] -5% | outcome [5] | outcome [6] | outcome [7] | outcome [8]

COc1ccc(Oc2ccccc2CNCC2CCN(CC3CCCCC3)CC2)cc1
inactive: growth inhibition [1] 28% | inhibition [2] 34% | inhibition [3] -8% | outcome [5] | outcome [6] | outcome [7] | outcome [8]
active: growth inhibition [4] 85%

C[C@@H](Oc1cc(-n2cnc3cc(SCCN4CCN(C)CC4)ccc32)sc1C(N)=O)c1ccccc1Cl
active: growth inhibition [1] 65% | growth inhibition [4] 90%
inactive: inhibition [2] 46% | inhibition [3] -1% | outcome [5] | outcome [6] | outcome [7] | outcome [8]

CCCC(C)C(=O)N1CCOC(COCc2cccc(C(F)(F)F)c2)(c2ccc(Cl)cc2)C1 (stereo not given)
active: growth inhibition [1] 91% | growth inhibition [4] 97%
inactive: inhibition [2] 2% | inhibition [3] 0% | outcome [5] | outcome [6] | outcome [7] | outcome [8]

Cc1cc(N)c2cc(NC(=O)c3cc4ccccc4s3)ccc2n1
active: growth inhibition [1] 99% | inhibition [2] 100% | growth inhibition [4] 101%
inactive: inhibition [3] 2% | outcome [5] | outcome [6] | outcome [7] | outcome [8]

O=C(Nc1ccc(C(F)(F)F)cc1)c1ccc(NCCCN2CCCCCC2)c([N+](=O)[O-])c1
inactive: inhibition [2] 42% | inhibition [3] -5% | outcome [5] | outcome [6] | outcome [7] | outcome [8]
active: growth inhibition [1] 98% | growth inhibition [4] 102%

CCC[C@@H]([C@@H](CC1CCCCC1)C(=O)N[C@H](C(=O)Nc1nccs1)[C@H](C)O)N(O)C=O
active: growth inhibition [1] 75% | growth inhibition [4] 99%
inactive: inhibition [2] -4% | inhibition [3] -5% | outcome [5] | outcome [6] | outcome [7] | outcome [8]

Cc1cc(C(=O)CN2C(=O)NC3(CCCc4ccccc43)C2=O)c(C)n1Cc1ccco1 (stereo not given)
active: growth inhibition [4] 90%
inactive: growth inhibition [1] -5% | inhibition [2] 11% | inhibition [3] 4% | outcome [5] | outcome [6] | outcome [7] | outcome [8]

Cc1c(CC(=O)N(C)C2CCN(CCCCCNC(=O)/C=C/c3ccc(Cl)c(Cl)c3)CC2)sc2ccc(Cl)cc12
active: inhibition [2] 93% | growth inhibition [4] 95%
inactive: growth inhibition [1] 9% | inhibition [3] 3% | outcome [5] | outcome [6] | outcome [7] | outcome [8]

COc1ccc2nccc(N3CCN(CCNCc4ccc5c(n4)NC(=O)CS5)CC3)c2n1
active: growth inhibition [1] 67% | growth inhibition [4] 100%
inactive: inhibition [2] 10% | inhibition [3] 1% | outcome [5] | outcome [6] | outcome [7] | outcome [8]

Cc1cc(NC(=O)NCCN2CCC(NS(=O)(=O)c3ccccc3Cl)C2)c2ccccc2n1 (stereo not given)
active: growth inhibition [4] 97%
inactive: growth inhibition [1] 43% | inhibition [2] 1% | inhibition [3] -5% | outcome [5] | outcome [6] | outcome [7] | outcome [8]

CC(C)c1ccc(CN2CCC(CNC(=O)c3cc(-c4ccc(N(C)C)cc4)cs3)C2)cc1 (stereo not given)
inactive: growth inhibition [1] 32% | inhibition [2] 36% | inhibition [3] 5% | outcome [5] | outcome [6] | outcome [7] | outcome [8]
active: growth inhibition [4] 83%

FC(F)(F)c1ccc(CNCC2CCN(Cc3ccc4c(c3)OCO4)CC2)cc1
inactive: growth inhibition [1] 12% | inhibition [2] 27% | inhibition [3] -5% | outcome [5] | outcome [6] | outcome [7] | outcome [8]
active: growth inhibition [4] 80%

NCc1ccc(CNCc2cccc(-c3cccc(-c4nc5ccccc5[nH]4)c3)c2)cc1
active: growth inhibition [4] 101%
inactive: growth inhibition [1] 11% | inhibition [2] 7% | inhibition [3] -7% | outcome [5] | outcome [6] | outcome [7] | outcome [8]

Cc1cccc2[nH]c(-c3cccc(-c4ccc(C(=O)N5CCCCC5C(C)O)cc4)c3)nc12 (stereo not given)
active: growth inhibition [1] 91% | growth inhibition [4] 100%
inactive: inhibition [2] 26% | inhibition [3] -2% | outcome [5] | outcome [6] | outcome [7] | outcome [8]

CN1CCN(CCCN(Cc2ccc(-c3ccc(CNCc4ccc5c(c4)OCO5)cc3)cc2)C(=O)CCC2CCCC2)CC1
inactive: inhibition [3] 8% | outcome [5] | outcome [6] | outcome [7] | outcome [8]
active: growth inhibition [1] 85% | inhibition [2] 55% | growth inhibition [4] 99%

CCCCN(Cc1cccc(C(F)(F)F)c1Cl)c1ccc(C(O)(C(F)(F)F)C(F)(F)F)cc1
active: growth inhibition [1] 55% | growth inhibition [4] 91%
inactive: inhibition [2] 10% | inhibition [3] -3% | outcome [5] | outcome [6] | outcome [7] | outcome [8]

CCOC(=O)c1cn(CC)c2cc(OCc3ccccc3)ccc2c1=O
active: growth inhibition [1] 96% | growth inhibition [4] 97%
inactive: inhibition [2] 2% | inhibition [3] 2% | outcome [5] | outcome [6] | outcome [7] | outcome [8]

CC(C)N1CCC(N(Cc2ccc(-c3ccc(Cl)cc3)cc2)C(=O)Cn2c(CCc3cccc(F)c3F)cc(=O)c3ccccc32)CC1
active: growth inhibition [1] 73% | inhibition [2] 62% | growth inhibition [4] 96%
inactive: inhibition [3] 4% | outcome [5] | outcome [6] | outcome [7] | outcome [8]

COc1cc(Nc2nccc(N3CCC(NC(=O)C(C)c4ccc(Cl)cc4)C3)n2)cc(OC)c1OC (stereo not given)
inactive: inhibition [2] 2% | inhibition [3] -7% | outcome [5] | outcome [6] | outcome [7] | outcome [8]
active: growth inhibition [1] 90% | growth inhibition [4] 97%

O=C(NCc1ccccc1)Nc1ccc(-c2ccc(-c3nc4ccc(C(F)(F)F)cc4[nH]3)cc2)cc1
inactive: growth inhibition [1] 23% | inhibition [2] 40% | inhibition [3] 4% | outcome [5] | outcome [6] | outcome [7] | outcome [8]
active: growth inhibition [4] 99%

CC(C)Nc1cc(C(=O)N[C@@H](Cc2ccccc2)[C@H](O)CNCc2cccc(C(F)(F)F)c2)c(F)c(N2CCCCS2(=O)=O)c1
active: growth inhibition [1] 78% | growth inhibition [4] 93%
inactive: inhibition [2] -5% | inhibition [3] -2% | outcome [5] | outcome [6] | outcome [7] | outcome [8]

Cc1cccc(CN2CCCN(Cc3ccc(C(=O)Nc4ccc(C(C)(C)C)cc4)cc3)CC2)c1
inactive: growth inhibition [1] 4% | inhibition [3] -7% | outcome [5] | outcome [6] | outcome [7] | outcome [8]
active: inhibition [2] 57% | growth inhibition [4] 97%

O=C(NC1CCC(CCN2Cc3cccc(F)c3C2)CC1)c1cccc(-c2cccnc2)c1 (stereo not given)
active: growth inhibition [1] 82% | growth inhibition [4] 98%
inactive: inhibition [2] 16% | inhibition [3] -2% | outcome [5] | outcome [6] | outcome [7] | outcome [8]

Cc1noc(C)c1-c1cccc(CNCc2ccc(-c3cccc(-c4nc5ccccc5[nH]4)c3)cc2)c1
active: growth inhibition [1] 57% | inhibition [2] 50% | growth inhibition [4] 100%
inactive: inhibition [3] -1% | outcome [5] | outcome [6] | outcome [7] | outcome [8]

O=C(Nc1ccc(Cl)cc1)Nc1cccc(-c2cccc(-c3nc4ccc(F)cc4[nH]3)c2)c1
inactive: inhibition [3] -2% | outcome [5] | outcome [6] | outcome [7] | outcome [8]
active: growth inhibition [1] 84% | inhibition [2] 79% | growth inhibition [4] 100%

CC(=O)Nc1ccc(S(=O)(=O)N2CCN(c3nc(NC4CCCC4)c4ccccc4n3)CC2)cc1
active: growth inhibition [4] 88%
inactive: growth inhibition [1] 2% | inhibition [2] 7% | inhibition [3] 1% | outcome [5] | outcome [6] | outcome [7] | outcome [8]

Cc1cccc2[nH]c(-c3ccc(-c4ccc(CN5CCCC5CN)cc4)cc3)nc12 (stereo not given)
inactive: inhibition [2] 28% | inhibition [3] 1% | outcome [5] | outcome [6] | outcome [7] | outcome [8]
active: growth inhibition [1] 65% | growth inhibition [4] 99%

O=C(N[C@H]1CCN(Cc2ccc(OCCN3CCNCC3)c(Br)c2)C1)c1ccc(Cl)c(Cl)c1
inactive: growth inhibition [1] 36% | inhibition [3] 5% | outcome [5] | outcome [6] | outcome [7] | outcome [8]
active: inhibition [2] 69% | growth inhibition [4] 101%

COCCN1CCC(CN(C)CC(C)(C)c2nc(-c3ccc(Cl)c(O)c3)c(-c3ccncc3)[nH]2)CC1
inactive: growth inhibition [1] 10% | inhibition [2] -8% | inhibition [3] -2% | outcome [5] | outcome [6] | outcome [7] | outcome [8]
active: growth inhibition [4] 94%

CCN(CC)CCNc1ccnc2[nH]c3ccc(Cl)cc3c12
active: growth inhibition [1] 92% | growth inhibition [4] 100%
inactive: inhibition [2] 3% | inhibition [3] 1% | outcome [5] | outcome [6] | outcome [7] | outcome [8]

COc1ccc(Cn2c(Nc3cccc(C(F)(F)F)c3)nc3ccc(C(=O)NCCN4CCCC4)cc32)cc1Cl
active: growth inhibition [4] 100%
inactive: growth inhibition [1] 6% | inhibition [2] 14% | inhibition [3] 2% | outcome [5] | outcome [6] | outcome [7] | outcome [8]

COc1ccc(-c2nc(-c3ccc([N+](=O)[O-])cc3)no2)cc1OC
inactive: growth inhibition [1] -5% | inhibition [2] 14% | inhibition [3] -1% | outcome [5] | outcome [6] | outcome [7] | outcome [8]
active: growth inhibition [4] 96%

CCN(CC)CC(O)c1cc(-c2ccc(OC)cc2)nc2cc(Cl)ccc12 (stereo not given)
active: growth inhibition [1] 98% | growth inhibition [4] 99%
inactive: inhibition [2] 12% | inhibition [3] -10% | outcome [5] | outcome [6] | outcome [7] | outcome [8]

COc1ccc(NC(=O)Nc2cc(C)nc3cccnc23)cc1Cn1ccnc1
active: growth inhibition [4] 100%
inactive: growth inhibition [1] 41% | inhibition [2] 12% | inhibition [3] -3% | outcome [5] | outcome [6] | outcome [7] | outcome [8]

O=C(Nc1ccccc1Oc1ccccc1)NC1CCN(c2ccnc3cc(Cl)ccc23)C1 (stereo not given)
inactive: inhibition [2] -1% | inhibition [3] 0% | outcome [5] | outcome [6] | outcome [7] | outcome [8]
active: growth inhibition [1] 74% | growth inhibition [4] 99%
